Test results reported in PubChem BioAssay.

Test system: Sonic hedgehog protein (Shh)
Assay: Sonic hedgehog microarray binding compounds – biochemical, small-molecule microarray, 635/667 nm fluorescence, primary screen (AID 1151);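 also: Shh protein binding to compounds spotted on small-molecule microarray slides; score combines spot fluorescence intensity with signal-to-noise across triplicate slides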
Settings: 635 nm fluorescence, higher = more signal

Row | Compound | composite z-score
1 | COc1ccc(C#Cc2ccc3c(c2)[C@]2(C(=O)N3)[C@H](C(=O)N3CCCCCCC3)[C@H]3C(=O)O[C@H](c4ccccc4)[C@H](c4ccccc4)N3[C@@H]2c2ccc(O)cc2)cc1 | 1.6
2 | NCCCCCNC(=O)[C@H]1C[C@H]2C(=O)N[C@@H](Cc3ccccc3)C(=O)N2[C@H]1c1ccc(O)cc1 | 0.313
3 | CC(C)c1ccc(NN2C(C(O)Cc3ccccc3)C=CC3C(=O)N(c4ccccc4)C(=O)C32)cc1 (centres undefined) | -0.154
4 | Cc1ccc(S[C@]2(C(=O)NCc3ccccc3)CC(=O)N(Cc3cc(C(F)(F)F)cc(C(F)(F)F)c3)[C@@H]2c2ccc(CO)cc2I)cc1 | -0.757
5 | COCCCNC(=O)[C@@]1(c2ccc([N+](=O)[O-])cc2)CC(=O)N(C(C)C)[C@@H]1c1ccc(CO)cc1 | 0.0776
6 | CN1C(=O)C2C=CC(C(O)c3ccc(I)cc3)N(Nc3ccccc3)C2C1=O (centres undefined) | -0.0996
7 | CCOC(=O)C1=C[C@@H](c2ccccc2)N(S(=O)(=O)c2ccc(C)cc2)[C@H]1c1ccccc1 | 0.212
8 | CC1CC/C=C\[C@H]2OC34C=CCN(C(C)(C)C)C(=O)[C@H]3N(C(CO)C(C)C)C(=O)[C@@H]4C2C(=O)O1 (some centres undefined) | 0.774
9 | COC(=O)[C@@]1(Cc2ccc(F)cc2)[C@H]2c3cc(C(=O)N4CCCC4)n(CC4CC4)c3C[C@H]2CN1C(=O)c1ccccc1 | 0.377
